In the supplement of paper PMC9942566:
± gives the standard deviation of the averaged measurements.

What follows are compounds tested on Serratia marcescens K904 PosmB-luxCDABE reporter (pMQ747) (assay: PosmB-lux reporter fold induction (RLU/OD600 relative to no-compound control), highest over Biolog concentrations; higher = stronger reporter activation). Conditions: ΔrcsB mutant CMS5177; 4 h.
Procedure: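 Serratia marcescens K904 (wild type) or its isogenic ΔrcsB mutant, carrying the Rcs-dependent PosmB-luxCDABE reporter plasmid pMQ747, was grown in LB at OD600 0.1 in Biolog Phenotype MicroArray plates PM11-20 for 4 h at 30-32°C. Each compound is present at 3-4 proprietary concentrations (not stated); per the Fig. S1 legend the value given is the highest fold over those wells. Three independent trials.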
With `Cc1ncc([N+](=O)[O-])n1CC(O)CCl` (stereo not given) [ornidazole] (Biolog plate: PM20, well positions: C9-12) the “PosmB-lux reporter fold induction” value was 1.59 ± 0.49. With `COc1cc(Cc2cnc(N)nc2N)cc(OC)c1OC` [trimethoprim] (Biolog plate: PM16, well positions: B9-12) the “PosmB-lux reporter fold induction” value was 8.21 ± 3.9. With `CO[C@@]1(NC(=O)Cc2cccs2)C(=O)N2C(C(=O)O)=C(COC(N)=O)CS[C@@H]21` [Cefoxitin] (Biolog plate: PM14, well positions: E1-4) the “PosmB-lux reporter fold induction” value was 1.2 ± 0.19. In the case of `CN(C)C(=O)/N=N/C(=O)N(C)C` [diamide] (Biolog plate: PM16, well positions: D5-8), the “PosmB-lux reporter fold induction” value is reported as 2.26 ± 0.64. With `Nc1ccn(C2OC(CO)C(O)C2O)c(=O)n1` [Cytosine-1-beta-D-arabino-furanoside] (Biolog plate: PM13, well positions: E1-4) the “PosmB-lux reporter fold induction” value was 1.91 ± 0.42.
